Experimental data reported in PubChem BioAssay AID2685 (National Center for Advancing Translational Sciences (NCATS), 2010).
Hit rate of the full screen: of about 320,000 compounds, about 2,100 (0.66%) were called active. About 53% were inconclusive and are not listed. The sample holds actives, similar compounds and a random draw of the others, so the mix is not that of the screen. Calls follow the shape of the dose curve; as a rule, active = well fitted inhibition curve with a large enough effect in the signal ratio, with a control signal flat (not every such curve was filed as active); inconclusive = small, poorly fitted or top-dose-only effect, or effect the other way, or a change in a side signal; inactive = flat fitted curve, though single readings scatter; the % refers to the signal ratio.

Test: qHTS Assay for Lipid Storage Modulators in Drosophila S3 Cells;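 as to cell number change: cells counted by Cell Tracker Red CMTPX staining in the red channel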; as to lipid storage change, negative = inhibition: % is scaled to controls: 0 for no effect and ±100 for the full control effect
Details: BODIPY lipid droplet fluorescence, 18-24 h, cells fed with added oleic acid; cell number change: measured here: cell count max response; series mostly up to 46.1 µM; lipid storage change, negative = inhibition: at the top concentration
How it was run: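 Drosophila S3 cells got compounds at several concentrations plus oleic acid (400 uM solution). Laser-scanning cytometry with 488 nm excitation read lipid droplets at 500-530 nm and cells at 575-640 nm. Percent activity was relative to 20 uM Triacsin C.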
Potency is read from the fitted curve at half-maximal effect.

| SMILES | outcome | cell number change | Potency | lipid storage change, negative = inhibition |
| --- | --- | --- | --- | --- |
| COc1ccc(N2CCN(C(=O)c3ccc(CNS(=O)(=O)c4cc(C)ccc4C)cc3)CC2)cc1 |  | -25.1% | 7.31 µM (active) |  |
| Cc1cc(C)cc(SCc2noc(C(=O)NCc3ccccc3)c2C(=O)NCc2ccccc2)c1 |  | -2.6% |  | 5.46% (inactive) |
| CNC(=S)N/N=C/c1c(C(=O)OC)cnn1-c1ccc(F)cc1F | inactive | 9.07% |  |  |
| CCN(C(=O)COC(=O)c1cc(=O)c2ccccc2o1)c1c(N)n(Cc2ccccc2)c(=O)[nH]c1=O | inactive |  |  |  |
| CCCc1nnc(NC(=O)CSc2nc3ccccc3[nH]2)s1 |  | -1.76% |  | 3.54% (inactive) |
| Oc1ccc(CNC2CCCCC2)cc1 | inactive | 0.0125% |  |  |
| Cc1ccc(S(=O)(=O)N2CCN(CC(=O)Nc3ccccc3C(=O)NC3CC3)CC2)cc1 | inactive | -13.8% |  |  |
| O=C(Cc1cccs1)N(Cc1ccco1)C1(C(=O)NC2CCCC2)CCCCC1 |  | -17% | 3.66 µM (active) |  |
| COc1cccc(-c2ccc(C#N)c(SCC(=O)NCc3ccco3)n2)c1 |  | 0.401% |  | -1.45% (inactive) |
| CC(=O)Nc1ccc(S(=O)(=O)N2CCCN(S(=O)(=O)c3ccc(NC(C)=O)cc3)CC2)cc1 | inactive | -11.8% |  |  |
| COc1cn(-c2ccccc2)nc1C(=O)OCC(=O)Nc1ccc(C)c(C)c1 | inactive | -22.3% |  |  |
| CC(=O)c1ccc(NC(=O)CSc2ccc3nnc(-c4cccnc4)n3n2)cc1 |  | 1.01% |  | 3.23% (inactive) |
| COc1ccc2c(CCNC(N)=S)c[nH]c2c1 |  | 9.98% |  | 2.34% (inactive) |
| COc1ccc(NC(C)=O)cc1S(=O)(=O)Nc1ccc(OCc2ccccc2)cc1 | inactive | -6.41% |  |  |
| COc1cc(CO)cc(Br)c1OCc1cccnc1 |  | -5.87% |  | 17.8% (inactive) |
| COP(=O)(OC)C(Nc1cc(Cl)cc(Cl)c1)c1cccc(O)c1 (configuration not stated) |  | -20.9% |  | -23% (inactive) |
| COc1cccc(N2C(=NC(=O)C3CCCCC3)SC3CS(=O)(=O)CC32)c1 (configuration not stated) | inactive | -4.58% |  |  |
| O=C(CSc1ccccn1)N1CCOCC1 |  | -9.67% |  | -6.88% (inactive) |
| CCc1nn(CC(=O)NCCCN(CC)c2cccc(C)c2)c(=O)c2cc3occc3n12 |  | -11.1% |  | 8.48% (inactive) |
| COc1ccccc1CNS(=O)(=O)c1ccc2c(c1)CC(C)N2C(=O)C1CCC1 (configuration not stated) |  | -14.7% | 5.17 µM (active) |  |
| N=c1c(S(=O)(=O)c2ccc(Br)cc2)cc2c(=O)n3ccccc3nc2n1C1CCCCC1 | inactive | 2.36% |  |  |
| Cc1ccc(NC(=O)C(C)OC(=O)COc2cccc(C(F)(F)F)c2)cc1 (configuration not stated) |  | 3.29% |  | 4.89% (inactive) |
| O=S(=O)(N/N=C/c1cccnc1)c1ccc(Cl)c(Cl)c1 |  | 4.73% |  | -1.88% (inactive) |
| CC(=O)Nc1ncc(Cc2cccc(Cl)c2Cl)s1 | inactive |  |  |  |

| SMILES | outcome | cell number change | Potency | lipid storage change, negative = inhibition |
| --- | --- | --- | --- | --- |
| COc1ccc(C(C)=O)cc1CSc1nnc(SCc2cc(C(C)=O)ccc2OC)s1 |  | 7.73% |  | 12.7% (inactive) |
| COc1ccc(CCNc2nc(-c3cccnc3)nc3ccccc23)cc1OC |  | 0.794% | 9.2 µM (active) |  |
| Cc1cc(C)c(S(=O)(=O)Nc2nnc(CC(C)C)s2)c(C)c1 |  | -5.67% |  | -14.4% (inactive) |
| Cn1nc(-c2ccccc2)cc1NC(=O)Nc1ccccc1F |  | -4% |  | -20.6% (inactive) |
| Cc1ccc(CNC(=O)c2ccc(N3CCC4(CC3)CC(c3cccc(Br)c3)=NO4)c(NC(=O)c3ccco3)c2)cc1 |  | -15.2% |  | -0.741% (inactive) |
| Cc1ccnc(NS(=O)(=O)c2cccc([N+](=O)[O-])c2)c1 |  | 3.2% |  | -5.01% (inactive) |
| CN(c1ccccc1)C(c1ccc(F)cc1)c1nnnn1CC1CCCO1 (configuration not stated) | inactive |  |  |  |
| Cc1cccc(OCC(=O)Nc2ccc3c(c2)nc(CCN2CCCCC2)n3C)c1 | inactive |  |  |  |
| CC(C)Cn1c(CN(C)Cc2ccccc2)nc2c1c(=O)n(C)c(=O)n2C | inactive |  |  |  |
| COC(=O)c1c(NC(=O)c2ccoc2C)sc(C)c1C |  | 20.9% |  | 28.5% (inactive) |
| O=c1c2ccccc2c(-c2ccccc2)nn1-c1ccccn1 |  |  |  | 21.9% (inactive) |
| O=C(CCN1CCOCC1)N1CCCC(Nc2ccc(F)cc2)C1 (configuration not stated) | inactive |  |  |  |
| CC(=O)CSc1cc(-c2ccccc2)nc2ncnn12 |  | -21.4% |  | 1.07% (inactive) |
| CCc1nc(SCC(=O)Nc2ccc(F)cc2)c2c(=O)n(C)c(=O)n(C)c2n1 |  | 7.11% |  | -28.8% (inactive) |
| N#CC1(NC(=O)COc2ccc(S(=O)(=O)N3CCCC3)cc2[N+](=O)[O-])CCCCC1 | inactive | -3.48% |  |  |
| COc1ccc(C(=O)/C=C/Nc2ccc(S(=O)(=O)Nc3cc(OC)nc(OC)n3)cc2)c(OC)c1 |  | 34.2% | 29.1 µM (active) |  |
| CCn1c(SCC(=O)Nc2cccc(S(=O)(=O)N(C)c3ccccc3)c2)nnc1C1CC1 |  | 0.735% |  | -1.58% (inactive) |
| Cc1cccc(NC(=O)C2CC(=O)n3cnnc3S2)c1 (configuration not stated) |  | -1.17% | 13 µM (active) |  |
| CS(=O)(=O)N(C(=O)NC(=O)NC12CC3CC(CC(C3)C1)C2)C1CCCCC1 |  | 9.2% |  | 2.98% (inactive) |
| O=C(/C=C/c1ccc(F)cc1)NCc1cccs1 |  | 12.4% |  | 20.7% (inactive) |
| Cc1[nH]c(=S)c(C#N)c(-c2ccccc2)c1C(=O)Nc1ccccc1 |  | -24.7% | 7.31 µM (active) |  |
| Cc1oc2c(c1C(=O)NC(Cc1c[nH]c3ccccc13)C(=O)O)CCCC2 (configuration not stated) |  | 18% |  | 6.04% (inactive) |
| Cc1cc(C)n2nc(C(=O)Nc3cccc(S(=O)(=O)N(C)c4ccccc4)c3)nc2n1 |  | -15.3% | 11.6 µM (active) |  |
